# Source: PubChem (several laboratories)
# Hits are enriched below; roughly 2% of the tested compounds scored in any of these assays.
# FAS TE block: FAS thioesterase (human) inhibition. inhibition, % at 15 µM. AID 602261. P49327. recombinant FAS-TE, OMFH fluorogenic substrate, fluorescence endpoint. actives 0.67% (n = 360,000);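 active = compounds whose normalised, plate-corrected inhibition of enzyme fluorescence in the single-dose primary screen is 50% or more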
# Target sequence (P49327 whole entry, looked up): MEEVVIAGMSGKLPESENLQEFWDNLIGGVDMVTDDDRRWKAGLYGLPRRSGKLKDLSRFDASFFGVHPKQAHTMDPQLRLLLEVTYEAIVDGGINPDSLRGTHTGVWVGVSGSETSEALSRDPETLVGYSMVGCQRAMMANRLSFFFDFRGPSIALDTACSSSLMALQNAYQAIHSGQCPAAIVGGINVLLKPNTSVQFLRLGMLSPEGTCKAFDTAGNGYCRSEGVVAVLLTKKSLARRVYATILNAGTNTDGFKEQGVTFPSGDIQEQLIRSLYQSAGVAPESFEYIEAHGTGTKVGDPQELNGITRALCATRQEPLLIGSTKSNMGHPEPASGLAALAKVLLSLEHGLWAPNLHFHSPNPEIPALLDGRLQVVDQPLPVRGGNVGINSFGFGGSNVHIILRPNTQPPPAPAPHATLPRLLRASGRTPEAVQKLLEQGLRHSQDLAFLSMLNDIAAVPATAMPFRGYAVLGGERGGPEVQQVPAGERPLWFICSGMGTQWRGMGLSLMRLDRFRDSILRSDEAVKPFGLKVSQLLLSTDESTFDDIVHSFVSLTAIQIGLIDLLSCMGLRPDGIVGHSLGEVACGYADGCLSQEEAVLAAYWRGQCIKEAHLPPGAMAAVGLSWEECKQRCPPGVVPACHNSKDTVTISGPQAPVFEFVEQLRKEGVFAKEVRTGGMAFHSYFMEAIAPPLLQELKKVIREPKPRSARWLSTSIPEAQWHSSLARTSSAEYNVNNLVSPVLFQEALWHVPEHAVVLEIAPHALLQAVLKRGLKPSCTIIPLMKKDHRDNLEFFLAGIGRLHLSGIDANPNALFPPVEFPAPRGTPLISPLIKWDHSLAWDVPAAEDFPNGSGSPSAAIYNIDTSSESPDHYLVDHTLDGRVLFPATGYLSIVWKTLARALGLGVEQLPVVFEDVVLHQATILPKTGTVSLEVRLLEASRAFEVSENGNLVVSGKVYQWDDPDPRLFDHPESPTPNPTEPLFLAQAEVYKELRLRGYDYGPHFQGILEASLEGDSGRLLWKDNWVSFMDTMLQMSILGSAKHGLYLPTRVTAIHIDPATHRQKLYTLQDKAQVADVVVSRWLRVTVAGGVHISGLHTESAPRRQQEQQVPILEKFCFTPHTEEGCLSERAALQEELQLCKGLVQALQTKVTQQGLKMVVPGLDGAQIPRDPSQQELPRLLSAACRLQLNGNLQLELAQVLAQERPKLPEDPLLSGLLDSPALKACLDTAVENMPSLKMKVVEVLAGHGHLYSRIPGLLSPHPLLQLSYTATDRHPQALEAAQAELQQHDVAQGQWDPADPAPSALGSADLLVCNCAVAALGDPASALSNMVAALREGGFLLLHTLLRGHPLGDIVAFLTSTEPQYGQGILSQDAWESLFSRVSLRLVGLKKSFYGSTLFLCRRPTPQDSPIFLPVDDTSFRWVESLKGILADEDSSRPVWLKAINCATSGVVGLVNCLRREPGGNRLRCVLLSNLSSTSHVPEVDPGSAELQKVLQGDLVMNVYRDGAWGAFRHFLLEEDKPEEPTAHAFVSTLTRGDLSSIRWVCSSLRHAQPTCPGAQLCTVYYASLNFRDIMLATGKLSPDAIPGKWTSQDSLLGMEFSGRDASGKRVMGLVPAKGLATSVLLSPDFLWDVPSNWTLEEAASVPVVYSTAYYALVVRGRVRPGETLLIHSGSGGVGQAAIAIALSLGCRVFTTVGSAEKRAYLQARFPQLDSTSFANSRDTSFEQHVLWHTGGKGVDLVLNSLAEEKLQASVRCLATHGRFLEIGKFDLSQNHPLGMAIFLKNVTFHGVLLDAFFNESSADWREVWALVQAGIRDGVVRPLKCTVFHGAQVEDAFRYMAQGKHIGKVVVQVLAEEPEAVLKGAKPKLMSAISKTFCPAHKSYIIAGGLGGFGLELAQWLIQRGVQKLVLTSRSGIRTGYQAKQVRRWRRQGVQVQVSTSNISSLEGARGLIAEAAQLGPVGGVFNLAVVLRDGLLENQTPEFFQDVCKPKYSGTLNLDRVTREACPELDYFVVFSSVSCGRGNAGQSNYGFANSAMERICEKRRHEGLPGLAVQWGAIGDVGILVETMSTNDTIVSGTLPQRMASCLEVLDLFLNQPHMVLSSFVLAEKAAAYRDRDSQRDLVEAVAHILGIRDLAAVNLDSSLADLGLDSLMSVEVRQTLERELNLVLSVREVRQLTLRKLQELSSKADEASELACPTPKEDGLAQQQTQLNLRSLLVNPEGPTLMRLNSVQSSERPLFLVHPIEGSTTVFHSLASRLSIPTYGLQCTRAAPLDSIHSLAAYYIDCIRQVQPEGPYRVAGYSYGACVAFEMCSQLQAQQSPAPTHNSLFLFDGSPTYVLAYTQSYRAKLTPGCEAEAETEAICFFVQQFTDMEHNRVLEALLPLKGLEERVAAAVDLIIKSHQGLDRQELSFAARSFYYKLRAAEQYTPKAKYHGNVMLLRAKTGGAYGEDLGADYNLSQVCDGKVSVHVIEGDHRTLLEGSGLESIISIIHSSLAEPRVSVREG
# GC-B act: GC-B (human) receptor activation; actives 0.11% (n = 370,000); HEK293-GC-B cells, CNP EC30, cGMP TR-FRET; 0% at EC30 CNP, 100% saturating CNP; AID 1920062; P20594; activation, % at 10 µM;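 active = activation at 10 µM reaching about 35% in either raw or pattern-adjusted values, limit read from the data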
# GC-A act: GC-A (human) enzyme activation. P16066. HEK293 GC-A cells, cGMP TR-FRET, EC30 ANP; 0% at EC30 ANP, 100% saturating ANP. AID 1671463. actives 0.14% (n = 370,000). activation, % at 10 µM; in the data active = activation above about 40%
# ADAM10 inh: inhibits human ADAM10 | O14672 | recombinant ADAM10, EDANS/DABCYL FRET peptide cleavage, 3 h | inhibition, % at 7 µM | actives 0.62% (n = 370,000);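 active = inhibition above a per-campaign cutoff equal to the mean of compounds falling between control-based bounds plus 3 SD, cut at about 20% in these data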
# ADAM17 inh: ADAM17 inhibition, QFRET primary screen. inhibition, % at 6.95 µM. P78536. AID 720648. actives 0.83% (n = 370,000). recombinant ADAM17, EDANS/DABCYL FRET peptide cleavage;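 active = inhibition above the mean of compounds lying between control limits plus 3 SD, set per campaign, cut at about 8.5% in these data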
# FAS-TE conf: confirmation of human fatty acid synthase thioesterase inhibitors; actives 45% (n = 2,300); recombinant FAS-TE, OMFH fluorogenic substrate, fluorescence; inhibition, % at 15 µM; shares compounds with FAS TE block;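 active = compounds inhibiting the enzyme by at least 50% at 15 µM in any one of the replicates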
# Hits are given with their value; i = inactive; nt = not tested or not shown.
SMILES,FAS TE block,GC-B act,GC-A act,ADAM10 inh,ADAM17 inh,FAS-TE conf
COC[C@@H]1CCCN1c1cccc2c1S(=O)(=O)N(C1CC1)CCCO2,nt,i,i,i,i,nt
CC(C)(C)c1cc(Br)c(O)c(N=Nc2ccc(S(=O)(=O)N3CCOCC3)cc2)c1,84,i,i,i,i,49
CCOC(=O)[C@@H]1[C@H]2COc3ccc(Br)cc3[C@@H]2N2C(=O)N(c3cccc(Cl)c3)C(=O)[C@@]12C,73,i,i,i,i,52
O=C(CN1CCN(c2ccccc2)CC1)Nc1cccc([N+](=O)[O-])c1,51,i,i,i,i,50
COC(=O)[C@]12C[C@H](CC(=O)NCC34CC5CC(CC(C5)C3)C4)C(=O)N(CCc3ccc(OC)c(OC)c3)C1=C[C@H](C1CCCC1)O[C@@H]2C,nt,i,i,i,i,nt
CN(C)S(=O)(=O)Oc1cccc(C(=O)Nc2cccc(Cl)c2)c1,i,nt,nt,i,i,nt
CC(CCN1CCC(C(O)(c2ccccc2)c2ccccc2)CC1)Oc1ccc(C#N)cc1F (centres undefined),nt,i,i,i,i,nt
CCOCC(=O)NC(=O)N1C[C@H]2CON(C)[C@H]2C[C@H]1c1ccc(OC)cc1,nt,i,i,i,i,nt
COc1cccc(NC(=O)CSc2nnc(Cc3ccc(C)cc3)c(=O)n2N)c1,i,i,i,i,i,nt
C[C@H]1C(c2ccccc2F)O[C@]2(C[C@H](O)c3c(ccc4ccccc34)O2)C[C@@H]1O (some centres undefined),nt,i,i,i,i,nt
O=C(CCc1ccccc1)N[C@H]1[C@@H](O)CCC[C@]12C(=O)N(Cc1ccccc1)c1ccccc12,nt,i,i,i,i,nt
C=CC[C@H](CC(=O)N(CCO)Cc1ccccc1)C(=O)N[C@@H](COC(=O)[C@H](CC=C)CC(=O)OC(C)(C)C)Cc1c[nH]c2ccccc12,i,i,i,i,i,nt
CC(C(=O)NCc1ccco1)n1ccc2cc(S(=O)(=O)N3CCCC3)ccc21 (centres undefined),i,i,i,i,i,nt
C[C@@]12C(=O)N(c3ccc(F)cc3)C(=O)N1[C@@H]1c3ccccc3OC[C@@H]1[C@H]2c1ccccc1,i,i,i,i,i,nt
CCC[C@@H](/C=C/C(=O)OC(C)(C)C)Sc1ccc(OC)cc1,nt,i,i,i,i,nt
Cc1ccc(S(=O)(=O)Nc2ccc3c(c2)C(=O)N([C@H](C)CO)C[C@H](C)[C@H](CN(C)C(=O)Nc2cccc4ccccc24)OCCCC[C@@H](C)O3)cc1,61.4,i,i,i,i,i
O=C1/C(=C/c2ccc(O)c([N+](=O)[O-])c2)SC(=S)N1Cc1ccccc1,86,i,i,i,i,i
COc1cc(NC(=O)CCC2CCCC2)cc(-n2cnnn2)c1,60,i,i,i,i,i
CCC(=O)N[C@H]1C[C@@H]2O[C@@H](CO)CC[C@@H]2O[C@@H]1CCc1ccc(-c2cccc(OC)c2)cc1,nt,i,i,i,i,nt
O=C(Nc1c(-c2ccc(C(F)(F)F)cc2)nc2ncccn12)c1ccc(F)cc1,nt,i,i,i,i,nt
COc1ccc(N(C)S(=O)(=O)c2cccc(C(=O)N3CCN(S(=O)(=O)c4ccc(C)cc4)CC3)c2)cc1,52,i,i,i,i,i
COC(=O)c1ccc(Cn2ccc3ccc(-c4ccc5ccn(C(=O)C6CCCCC6)c5c4)cc32)cc1,nt,i,i,i,i,nt
CC(C)(C)NC(=O)C(c1cccnc1)N(C(=O)c1cccs1)c1ccc(C(C)(C)C)cc1 (centres undefined),nt,i,i,i,i,nt
COc1ccc(S(=O)(=O)N2CCOCC2)cc1NC(=O)c1cccc2c(=O)c(C)c(-c3ccccc3)oc12,93,i,i,i,i,i
COC(=O)c1ccc(CNC(=O)/C=C/c2cc([N+](=O)[O-])ccc2OC(F)F)cc1,83,i,i,i,i,81
SMILES,FAS TE block,GC-B act,GC-A act,ADAM10 inh,ADAM17 inh,FAS-TE conf
Cc1cc(C)c(C#N)c(SCC(O)COc2ccc(Br)cc2)n1 (centres undefined),63,i,i,i,i,i
COc1ccc(/C=C/C(=O)Nc2cc(S(=O)(=O)N3CCCCC3)ccc2N2CCCCC2)cc1OC,90,i,i,i,i,i
CC(C)(C)S(=O)N1Cc2cc(C(=O)NCc3ccc4c(c3)OCO4)nc(-c3cccc(-c4ccncc4)c3)c2[C@H]1CCO (some centres undefined),i,i,i,i,i,nt
O=C(NCCCCc1ccccc1)C1CC(c2cccc([N+](=O)[O-])c2)=NO1 (centres undefined),66,i,i,i,i,76
Cc1cc(C)nc(SCC(=O)Nc2ccc(S(=O)(=O)Nc3nccs3)cc2)n1,i,i,i,i,i,nt
O=[N+]([O-])c1ccc(S(=O)(=O)NN=Cc2ccc3c(c2)OCO3)cc1,64,i,i,i,i,72
COC(=O)c1cc(C(=O)NCCN2C(=O)S/C(=C\c3cccs3)C2=O)cc([N+](=O)[O-])c1,60,i,i,i,i,i
CCN1C(=O)C(CC(=O)Nc2ccc(F)cc2)N(Cc2cccs2)C1=S (centres undefined),i,i,i,i,i,nt
CCOc1ccc2nc(Cl)c(C3CC(c4ccco4)=NN3S(=O)(=O)c3ccccc3)cc2c1 (centres undefined),53,i,i,i,i,i
COc1ccc(C2CC(=O)C(c3ccc(C#N)cc3)=CN2Cc2ccccc2)cc1 (centres undefined),nt,i,i,i,i,nt
O=C(Cn1nc(-c2ccco2)ccc1=O)Nc1cc(C(F)(F)F)ccc1Cl,52,i,i,i,i,73
Cc1ccc(NC(=O)[C@H]2CC(=O)O[C@@H]2c2ccccc2)c(C)c1,nt,i,i,i,i,nt
O=C(Nc1ccccc1)C(Cl)C(=O)c1ccccc1 (centres undefined),51,i,i,i,i,i
C[C@@H]1CCCCO[C@H](CN(C)C(=O)Nc2ccc3c(c2)OCO3)[C@H](C)CN([C@@H](C)CO)C(=O)c2cc(NS(=O)(=O)c3ccc(Cl)cc3)ccc2O1,59.1,i,i,i,i,i
CCOC(=O)[C@@]12CCCC3=C1N(CCC3)C(=O)[C@H]2CC(=O)NCc1ccccc1,nt,i,i,i,i,nt
COc1ccc2c(c1)c(CC(=O)Nc1ccccc1OC)c(C)n2C(=O)c1ccc(Cl)cc1,52,i,i,i,i,i
Cc1ccc(S(=O)(=O)N(C)c2ccc(OCc3cccc(C)c3)cc2)cc1,i,i,i,i,i,nt
COc1ccccc1[C@@H]1C(c2ccccc2)=NN(c2ccccc2)[C@H]1C(=O)N1CCOC1=O,55,i,i,i,i,i
COc1ccc(C2=C(C=Nc3c(C)n(C)n(-c4ccccc4)c3=O)C(c3ccccc3C)c3ccccc3O2)cc1OC (centres undefined),84,i,i,i,i,i
Cc1cc(N2CCN(C(=O)OC(C)(C)C)C[C@H]2C)ccc1N1CC[C@@H](O)C1,nt,i,i,i,i,nt
